Experimental findings from PubChem BioAssay are described below.

Calls of active or inactive are those of the source. How the calls were made is not given here.

The target of the test is Pantothenate synthetase (Mycobacterium tuberculosis (strain ATCC 25618 / H37Rv)) (UniProt P9WIL5). Nature of the test: Coupled enzyme confirmation of inhibitors against recombinant Mtb PanC (AID 375).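 Further: 0% = full reaction with vehicle and 100% = no enzyme background.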 The settings on record: coupled enzyme assay; at 10 µM, stronger effect = higher value.
Sequence of Pantothenate synthetase (Mycobacterium tuberculosis (strain ATCC 25618 / H37Rv)) (P9WIL5 whole entry, looked up): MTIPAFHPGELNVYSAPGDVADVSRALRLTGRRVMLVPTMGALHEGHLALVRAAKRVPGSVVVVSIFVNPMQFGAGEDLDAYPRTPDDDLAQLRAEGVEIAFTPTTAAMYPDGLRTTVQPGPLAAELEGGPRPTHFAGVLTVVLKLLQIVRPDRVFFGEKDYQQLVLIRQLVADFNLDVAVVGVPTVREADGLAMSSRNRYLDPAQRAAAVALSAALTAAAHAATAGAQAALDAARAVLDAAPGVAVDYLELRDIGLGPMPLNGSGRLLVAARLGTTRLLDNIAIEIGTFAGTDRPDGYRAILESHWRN
Turning to `CCOc1ccc(N2CC(C(=O)Nc3cccc(C)c3C)CC2=O)cc1` (stereo not given), the inhibition was 0% (inactive). For `CCn1cc(S(=O)(=O)CC(=O)Nc2ccc(OC)cc2)c2ccccc21` the value was 1% (inactive); for `Cc1ccc(S(=O)(=O)N2CCC(C(=O)N3CCC[C@H]3C(=O)NCc3ccccc3)CC2)cc1`, 0% (inactive).

In the case of `CCN1CCN(CCNC(=O)c2cn(C(C)c3ccccc3F)nn2)CC1` (stereo not given), the inhibition was 0% (inactive).

For the compound `N#Cc1nc(-c2cccs2)oc1NCCc1ccccc1`, the inhibition was 0% (inactive). For `Cc1nnc(C)n1/N=C/c1cccc(Oc2ccccc2)c1` the value was 1% (inactive); for `CCOC(=O)CCCOC(=O)c1ccc(S(=O)(=O)N(C)C)cc1`, 0% (inactive); for `CN(C)c1cccc2c(S(=O)(=O)Nc3ccccn3)cccc12`, 1% (inactive). `O=C(CC1Oc2ccccc2NC1=O)NCCCN1CCOCC1` (stereo not given): the inhibition was 0% (inactive). As to `CC(=O)c1c(NCCc2ccccc2)cc(C)oc1=O`, the inhibition is 0% (inactive). For `O=C(Cn1cnc2ccccc2c1=O)NCCC(=O)N1CCN(Cc2ccccc2)CC1` the value was 0% (inactive); for `Cc1ccc(S(=O)(=O)C2(C(=O)N3CCCCCC3)CC2)cc1`, 0% (inactive); for `CC1CN(C2CCCCC2)c2nc3c(c(=O)[nH]c(=O)n3C)n2C1` (stereo not given), 2% (inactive). As for `CN(C)CCCNC(=O)CCC1CCCCC1`, the inhibition is 6% (inactive).

Regarding `CCN(CC)CCCC1(CN)OCCc2ccccc21` (stereo not given), the inhibition was 0% (inactive). The result for `CCOc1cc(S(=O)(=O)NCc2ccc3c(c2)OCO3)ccc1F` reads 2% (inactive); that for `Cc1cc(=O)[nH]c2c1cnn2Cc1ccccc1`, 1% (inactive); that for `CC(C)(C)SCCNC(=O)COc1ccccc1`, 3% (inactive). For `CCCCCc1c(C)nc(Nc2nc(C)c3cc(OC)ccc3n2)[nH]c1=O` the value was 0% (inactive). For the compound `CC(=O)c1c(C)oc2ccc(NS(=O)(=O)c3ccc(O)c(C(=O)O)c3)cc12`, the inhibition was 4% (inactive). In the case of `CCCC(=O)Nc1ccccc1-c1nnn(CC(=O)Nc2ccc(OC)cc2)n1`, the inhibition is 0% (inactive).

Regarding `Cc1ccc(NC(=O)CSc2nnc(NC(=O)CN3CCOCC3)s2)cc1`, the inhibition is 5% (inactive).

Take `COC(=O)/C=c1/s/c(=C(/C#N)C(=O)N2CCOCC2)n(-c2ccccc2)c1=O`: the inhibition is 4% (inactive). The result for `O=C(Nc1cccnc1)Nc1ccc(F)c(Cl)c1` reads 0% (inactive). For `CCOC(=O)c1ccccc1NC(=O)CSc1nnc(COc2ccccc2C)n1C` the value was 2% (inactive); for `CCCCC(=O)Nc1nn(CCC)c2nc3ccccc3cc12`, 0% (inactive). For `O=S(=O)(c1cccc(-c2nnco2)c1)N1CCCC1` the value was 0% (inactive). In the case of `CCOC(=O)CSc1nnc(NC(=O)c2cccc(S(=O)(=O)N3CCCCC3)c2)s1`, the inhibition is 5% (inactive).

As to `C/C(Cl)=C\Cn1c(Nc2ccc(C)cc2)nc2c1c(=O)n(C)c(=O)n2C`, the inhibition was 3% (inactive). Consider `COc1ccc(S(=O)(=O)N2CCN(C3CCCCCCC3)CC2)cc1`, for which the inhibition was 1% (inactive). The result for `Cc1cc(C)n(CCCNC(=O)c2ccc3c(c2)NC(=O)CS3)n1` reads 0% (inactive); that for `CN1CCN(c2nc(-c3ccncc3)nc3ccccc23)CC1`, 0% (inactive); that for `C[C@]12CCC(=O)C=C1CC[C@@H]1[C@@H]2CC[C@@]2(C)[C@H]1CC[C@]2(O)C(=O)CO`, 0% (inactive).

Consider `C=CCSc1nc(N)c2c(C)c(C)sc2n1`, for which the inhibition was 0% (inactive).

Turning to `O=C(c1ccco1)N(Cc1cc2ccccc2[nH]c1=O)C1CCCCC1`, the inhibition was 0% (inactive). Turning to `CC(=O)c1cc(-c2ccccc2)n(CC(=O)N2CCC(N3CCCCC3)CC2)c1C`, the inhibition is 0% (inactive).

With `CCN(CC)S(=O)(=O)c1ccc(F)c(C(=O)NCCC(C)C)c1`, the inhibition is 2% (inactive). The result for `CNC(=O)c1ccccc1NC(=O)c1c(O)c2c([nH]c1=O)CCCC2` reads 7% (inactive); that for `Cc1nn(-c2ccc(Cl)cc2)c2sc(C(=O)N3CCN(c4ccccn4)CC3)cc12`, 4% (inactive); that for `CSc1nnc2c3ccccc3n(Cc3ccccc3)c2n1`, 7% (inactive).

One may read the inhibition as the share of the control response that was lost under treatment.
